Assay outcomes as filed in PubChem.
PME-1 inh – PME-1 inhibitors via competitive probe labeling, primary screen, biochemical, fluorescence polarization, FP-Rh probe, HTS | inhibition, % at 5.9 µM | 0.53% of 320,000 active | AID 2130, 2009 | recombinant PME-1 | Protein phosphatase methylesterase 1 (Homo sapiens), Q9Y570;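 active = inhibition above the campaign mean of all compounds plus 3 SD, cut at about 26% in these data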;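 note: competitive labeling of PME-1 active site by serine hydrolase directed probe; 0% = PME-1 with DMSO and 100% = wells lacking PME-1 enzyme; inhibitors block probe labeling so polarization falls and inhibition rises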
PAD4 FP inh – human PAD4 inhibitors, primary screen, biochemical, fluorescence polarization, 1536-well format; Protein-arginine deiminase type-4 (Homo sapiens), Q9UM07; recombinant PAD4, RCA probe fluorescence polarization; inhibition, % at 6.36 µM; 0.41% of 330,000 active;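 active = percent inhibition above a cutoff equal to the mean of all tested compounds plus 3 SD, cut at about 15% in these data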;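 note: 0% = PAD4 with RCA probe and DMSO and 100% = probe without PAD4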
Target sequence (Q9UM07 whole entry, looked up): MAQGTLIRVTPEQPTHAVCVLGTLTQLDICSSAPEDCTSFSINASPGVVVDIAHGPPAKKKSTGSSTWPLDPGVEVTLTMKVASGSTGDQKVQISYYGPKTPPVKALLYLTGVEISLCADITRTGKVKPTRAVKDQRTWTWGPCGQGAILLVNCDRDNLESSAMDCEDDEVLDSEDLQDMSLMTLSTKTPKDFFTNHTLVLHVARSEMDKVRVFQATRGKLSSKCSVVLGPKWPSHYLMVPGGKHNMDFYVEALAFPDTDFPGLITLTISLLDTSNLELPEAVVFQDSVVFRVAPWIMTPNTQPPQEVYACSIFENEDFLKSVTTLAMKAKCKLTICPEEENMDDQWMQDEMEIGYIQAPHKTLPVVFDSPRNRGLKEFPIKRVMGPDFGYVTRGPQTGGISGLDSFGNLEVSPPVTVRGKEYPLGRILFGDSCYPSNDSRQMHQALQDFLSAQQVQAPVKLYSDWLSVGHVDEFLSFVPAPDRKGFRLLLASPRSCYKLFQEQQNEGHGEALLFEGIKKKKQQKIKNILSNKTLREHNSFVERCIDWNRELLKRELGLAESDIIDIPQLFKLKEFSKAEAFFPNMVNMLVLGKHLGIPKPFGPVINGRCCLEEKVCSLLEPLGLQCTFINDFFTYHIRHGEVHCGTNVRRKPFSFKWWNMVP
Fam108B counter – mouse Fam108B serine hydrolase inhibitors, primary screen, counter-screen for RBBP9 inhibitor project, biochemical, fluorescence polarization; inhibition, % at 9.51 µM; AID 1947, 2009; recombinant Fam108B, FP-Rh probe fluorescence polarization; 0.33% of 300,000 active;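 active = inhibition above the screen mean inhibition plus 3 SD, computed separately per campaign, cut at about 18% in these data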;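 note: inhibitors lower polarization as less probe binds the enzyme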
LYPLA1 counter – LYPLA1 inhibitors, primary screen, counter-screen for PME1 inhibitor project, biochemical, fluorescence polarization, FP-Rh probe ABPP. AID 2174, 2009. inhibition, % at 5.9 µM. 0.16% of 320,000 active. Acyl-protein thioesterase 1 (Homo sapiens), O75608. recombinant LYPLA1;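 active = inhibition above the mean of all tested compounds plus 3 SD, set per campaign, cut at about 14% in these data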;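 note: inhibitors block serine hydrolase probe labeling of LYPLA1 so polarization falls; 0% = enzyme with DMSO and 100% = wells lacking LYPLA1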
GSTO1 counter – inhibitors of recombinant GSTO1, primary screen, counter-screen for RBBP9 inhibitor project, biochemical, fluorescence polarization. Glutathione S-transferase omega-1 (Homo sapiens), P78417. activity-based probe fluorescence polarization. inhibition, % at 5.96 µM. 1.1% of 300,000 active. AID 1974, 2009;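 active = inhibition above the campaign mean inhibition plus 3 SD, cut at about 35% in these data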;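 note: 0% = GSTO1-1 with DMSO and 100% = wells lacking GSTO1-1 enzyme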
LYPLA2 inh – LYPLA2 inhibitors, primary screen, counter-screen for PME1 inhibitor project, biochemical, fluorescence polarization, FP-Rh probe ABPP | recombinant LYPLA2 | Acyl-protein thioesterase 2 (Homo sapiens), O95372 | inhibition, % at 5.9 µM | 0.38% of 320,000 active | AID 2177, 2009;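 active = inhibition above the screen-wide mean plus 3 SD, limit set per campaign, cut at about 26% in these data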;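 note: 0% = LYPLA2 with DMSO and 100% = wells lacking LYPLA2 enzyme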
GSTO1 inh conf – GSTO1 inhibitor hit confirmation, counter-screen for RBBP9 inhibitor project, biochemical, fluorescence polarization, triplicate; inhibition, % at 5.96 µM; AID 2176, 2009; shares compounds with GSTO1 counter; recombinant GSTO1, probe fluorescence polarization; 54% of 2,400 active;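 active = inhibition above the primary screen's cutoff, its mean inhibition plus 3 SD, cut at about 35% in these data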;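 note: loss of polarization as inhibitors block binding of rhodamine sulfonate ester activity probe; 0% = GSTO1 with DMSO and 100% = wells lacking GSTO1 enzyme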
GSTO1 recomb ABPP – inhibitors of purified human GSTO1, late-stage follow-up, biochemical, gel ABPP, SE-Rh probe, percent inhibition | 30% of 130 active | recombinant GSTO1, gel ABPP SE-Rh probe fluorescence | inhibition, % at 1 µM | AID 463110, 2010 | shares compounds with GSTO1 counter;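 active = inhibition of the enzyme GSTO1 above about 75%, limit read from the data; inactive = inhibition below that limit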
* hit, by the source's call; / = not tested or not shown. Rows were chosen to be rich in hits. Some 1.8% of all compounds tested hit in one or more screens of this group.

SMILES | PME-1 inh | PAD4 FP inh | Fam108B counter | LYPLA1 counter | GSTO1 counter | LYPLA2 inh | GSTO1 inh conf | others
O=C(NC1(C(F)(F)F)Oc2ccccc2O1)N1CCCC1 | 5.5 | 1.2 | 0.3 | -0.7 | 47.6* | -0.3 | 1.3
O=C(CSc1nnc(N2CCCC2)n1-c1ccccc1Cl)N1CCN(c2ccccn2)CC1 | 2.9 | -3.8 | / | 0.7 | / | 1.8 | /
COc1ccccc1N(CC1CO1)S(=O)(=O)c1ccccc1 (stereo unspecified) | 0.1 | -0.7 | -1.8 | 1.0 | 85.3* | 5.1 | 78.1* | GSTO1 recomb ABPP=13.0
O=C(O)c1cccc(NC2=C(n3nnc4ccccc43)C(=O)c3ccccc3C2=O)c1 | 0.5 | 5.5 | 1.5 | -3.7 | 62.3* | -0.4 | 44.9*
O=S(=O)(c1ccccc1)N(CC1CO1)c1cc(Cl)ccc1Cl (stereo unspecified) | -0.7 | 1.4 | 10.3 | -2.5 | 92.1* | 4.8 | 94.0* | GSTO1 recomb ABPP=51.0
Cc1cc(C)nc(SCc2nnc(SCC(=O)Nc3nc(-c4ccccc4)cs3)n2C)n1 | 0.2 | 2.1 | -0.3 | -0.1 | 18.7 | 0.9 | /
CSc1ncccc1C(=O)OCC(=O)NCCCc1ccccc1 | / | -1.5 | / | / | / | / | /
COc1ccc(CNC(=O)c2ccncc2)cc1 | 0.9 | -4.4 | -5.3 | 0.6 | -2.2 | 3.8 | /
Oc1ccc(-c2csc(-c3cccnc3)n2)cc1O | -5.8 | 5.0 | -4.0 | -1.9 | 59.3* | -0.1 | 6.2
CC(=O)Nc1ccc(Sc2ccccc2C(=O)Nc2ccc(F)cc2)cn1 | 0.8 | -0.1 | 1.0 | -1.5 | -2.5 | -1.3 | /
Cc1cccc(C)c1NC(=O)CN1C(=O)S/C(=C\c2cccn2-c2cccc(C(=O)O)c2)C1=O | -2.2 | -1.9 | -1.2 | 2.0 | 16.9 | 3.6 | /
COC(=O)c1c([N+](=O)[O-])c(OC)c(OC)c(OC)c1[N+](=O)[O-] | 3.4 | -6.6 | -5.7 | -1.2 | 39.0* | 5.5 | 53.5*
CCCCS(=O)(=O)Nc1ccc(N2CCOCC2)c(S(=O)(=O)N2CCOCC2)c1 | -0.5 | -4.0 | -6.1 | -5.0 | 0.8 | -11.2 | /
CCCOC(=O)CSC1=C(C#N)C(c2ccccc2OCC)C(C#N)C(=O)N1 (stereo unspecified) | 2.1 | 1.5 | 8.8 | -1.6 | 71.3* | 4.3 | 0.4
Cc1ccccc1-c1nc(CS(=O)(=O)CC(=O)NCCCN2CC(C)CC(C)C2)c(C)o1 (stereo unspecified) | -4.0 | -1.2 | -1.3 | -2.1 | -4.1 | 0.3 | /
CN(C)c1ccc(CC2C(=O)Nc3ccccc32)cc1 (stereo unspecified) | 6.1 | -8.4 | 5.4 | -0.1 | 48.5* | 5.2 | 5.2
COc1ccc(C(NC(=O)CC(C)C)c2c(O)ccc3ccccc23)cc1 (stereo unspecified) | -4.1 | 1.7 | -4.0 | -4.0 | 5.3 | -0.6 | /
COc1ccccc1NS(=O)(=O)c1ccc2nc(CCl)[nH]c2c1 | 6.5 | 2.2 | 6.8 | -1.0 | 85.1* | 5.8 | 91.0* | GSTO1 recomb ABPP=68.0
Cc1ccc2nc(-c3ccc(O)c(O)c3)cn2c1 | -3.9 | -3.7 | 0.4 | -5.7 | 58.3* | -4.4 | 11.0
C1CCc2nc3c(nc2C1)CCCC3 | 6.6 | 3.1 | 2.2 | 3.5 | 10.3 | 11.6 | /
O=c1cc(CN2CCN(C/C=C/c3ccccc3)CC2)c2cc(O)c(-c3ccccc3)cc2o1 | 3.3 | -2.9 | 8.3 | -2.0 | 3.1 | 3.3 | /
COc1ccc(NC(=S)N2CCCC2c2ccc(OC)c(OC)c2)cc1 (stereo unspecified) | 0.9 | -1.2 | 0.2 | -2.7 | -0.3 | 0.6 | /
NC(=O)CCn1c(C(=O)c2ccc(Cl)cc2)c2ccccc2[n+]1[O-] | -4.8 | -2.3 | 6.8 | -2.9 | 50.4* | -2.0 | 7.7
Cn1c(C(O)C(O)c2ccccc2)nc2ccccc21 (stereo unspecified) | 3.3 | -1.6 | 1.7 | 4.5 | -1.3 | 4.0 | /
COc1ccc(Nc2ccc3c(c2)=NC2(CCCCC2)[N+]=3[O-])cc1 | 8.0 | 8.3 | 0.8 | 0.0 | 53.6* | 3.7 | 31.3
SMILES | PME-1 inh | PAD4 FP inh | Fam108B counter | LYPLA1 counter | GSTO1 counter | LYPLA2 inh | GSTO1 inh conf | others
CNCc1ccccc1Sc1ccc(O)c(O)c1 | 3.7 | -0.6 | 5.1 | 1.1 | 73.8* | 7.8 | 71.4*
Cn1c(=O)c2[nH]c(-c3ccccc3O)nc2n(C)c1=O | 10.9 | -2.5 | 4.9 | -1.0 | 38.0* | -5.1 | 13.3
C[C@@H]1O[C@@H](Oc2c(-c3ccc(O)c(O)c3)oc3cc(O)cc(O)c3c2=O)[C@H](O)[C@H](O)[C@H]1O | / | 3.2 | / | / | / | / | /
Cc1cnc(C(=O)OCC(=O)c2ccc(Cl)cc2)cn1 | -4.4 | -4.5 | -1.4 | 0.2 | 0.6 | -2.5 | /
COCC(C)NC(=O)c1cc2c(ccc3ccccc32)oc1=O (stereo unspecified) | 7.5 | -0.7 | 4.4 | 0.3 | 2.9 | -3.7 | /
CN(C)c1cccc2c(S(=O)(=O)Nc3ccccn3)cccc12 | 6.6 | -8.8 | 3.8 | 0.6 | 45.2* | 2.1 | 6.7
CC(=O)c1ccc(NC2=C(N3CCOCC3)C(=O)c3ccccc3C2=O)cc1 | 7.9 | -17.6 | 1.6 | -2.1 | 39.3* | 0.7 | 8.0
Cc1[nH]n(-c2ccccc2)c(=O)c1N=Nc1ccccc1C(=O)O | 17.0 | 1.3 | 9.2 | -1.6 | 41.0* | 1.7 | 10.6
O=C1NC[C@H](c2ccccc2)OC(=O)[C@H](Cc2ccc(F)cc2)C/C=C\C[C@H]1CC(=O)N(CCO)Cc1ccccc1 | / | 4.0 | / | / | / | / | /
Nc1c(N)c2ccccc2oc1=O | -1.3 | 0.0 | 4.5 | -2.5 | 9.6 | -1.1 | /
COc1ccc(N(CC2CO2)S(=O)(=O)c2ccccc2)cc1 (stereo unspecified) | -0.3 | 4.9 | 0.4 | 0.2 | 70.0* | -0.7 | 85.5* | GSTO1 recomb ABPP=19.0
CCc1n[nH]c(=S)n1/N=C/c1c(O)ccc2ccccc12 | 5.0 | -0.6 | -0.2 | 4.9 | 37.8* | 6.7 | 7.7
COc1ccccc1CNC(=O)CN1C(=O)NC2(CCCCCCC2)C1=O | / | 1.2 | / | / | / | / | /
O=C(CCl)N1N=C(c2ccco2)CC1c1cccs1 (stereo unspecified) | 4.4 | -0.2 | -4.5 | -1.0 | 85.3* | 7.5 | 99.1*
